Measured values taken from PubChem BioAssay AID504423 (Broad Institute, 2011).
Where “and” joins values, the source holds several entries; their conditions need not be identical. Equal values may be shown once. Among all 340,000 compounds or so, about 260 (0.076%) were called active.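 The calls were made as follows: active = highest replicate inhibition at or above 60% at 9 µM, even if other replicates fall short; inactive = all replicates below 60% inhibition.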 Only a selection was taken, and actives are over-represented in it overall.

system: Kaposi's sarcoma herpesvirus LANA C-terminal domain (residues 932-1162) DNA binding; assay: blockers of LANA C-terminal domain DNA interaction – biochemical, fluorescence polarization, FAM-LBS DNA, MBP-C-LANA, single point, primary screen (AID 504423); details: at 9 µM, hits give high values;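 also: 0% = neutral control wells and 100% = 4 µM acridine orange control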

inhibition, inactive:
COC1=C/C(=C/c2c(N)n3nc(CC(=O)N4CCOCC4)sc3nc2=O)C=CC1=O 32.7%
Cc1cc(/C=N/NC(=O)CC2(C)OCCO2)c(C)n1-c1ccc(Cl)c(Cl)c1 0.73%
COc1ccc(NC(=O)C(CC(C)C)NS(=O)(=O)c2ccc3c(c2)CCN3C(C)=O)cc1OC (configuration not stated) 1.56%
CCC(C)(C)c1ccc(OCC(=O)N(C)C)c(C(C)(C)CC)c1 1.97%
CCN(CC(=O)NC1CCS(=O)(=O)C1)S(=O)(=O)c1ccccc1 (configuration not stated) -1.52%
Cc1nc(C)c2c(c1C(F)(F)F)-c1ccccc1C2(F)F 1.49%
CCOc1cc(C(=O)Nc2c(C)ccc3nsnc23)cc(OCC)c1OCC -1.85%
O=C(COC(=O)COc1cccc(F)c1)NCC1CCCCC1 -1.07%
O=C(C[n+]1cc(Br)cc2ccccc21)c1ccc(F)cc1 4%
COCCCNC(=O)C1CC(=O)N(c2ccc(C)cc2)C1 (configuration not stated) 0.062%
CCOc1ccccc1N1CCN(C(=O)c2ccc3[nH]c(C)c(C)c3c2)CC1 -1.79%
COc1cccc(N2CC(NS(=O)(=O)c3ccc(Cl)cc3)CC2=O)c1 (configuration not stated) -1.06%
O=C(NCCCc1ccccc1)C(=O)c1c[nH]c2ccccc12 1.71%
CC12CCC(C(=O)N(CCC#N)CCC#N)(CC1=O)C2(C)C (configuration not stated) 0.103%
O=S(=O)(c1ccc(-c2ccccc2)cc1)N1CCCC1 1.28%
COC(=O)Cn1c(=NC(=O)CSCC(=O)Nc2cc(C)on2)sc2ccccc21 1.43%
COc1ccc(C(=O)Nc2ccc(C(=O)NCC3CCCO3)cc2)c(OC)c1OC (configuration not stated) 2.3%
COC(=O)Cc1c(-c2[nH]c3ccccc3c2CC(=O)OC)[nH]c2ccccc12 1.73%
COC(=O)[C@@H](NC(=O)NCc1cccc(OC)c1)C(C)C 1.36%
O=C(NC(=S)N1CCCCC1c1cccnc1)c1ccccc1 (configuration not stated) 1.24%
CCN(CC)C(=O)[C@H]1C[C@H](CC(=O)NCC23CC4CC(CC(C4)C2)C3)C(=O)N2CCc3c([nH]c4cc(CCC(=O)N(C)C)ccc34)[C@]12C -1.63%
COc1ccc(Cc2nnc(SCC(=O)c3cccc([N+](=O)[O-])c3)n2C)cc1 0.228%
CCC(C)C1(C2CCCC2)NC(=O)NC1=O (configuration not stated) 3.17%
Cc1ccc(C)c(-n2ccnc2SCC(N)=O)c1 -0.0657%
COCCNC(=O)C1CCN(S(=O)(=O)c2ccc3c(c2)OCCO3)CC1 -0.000473%
C[C@H](CO)N1C[C@H](C)[C@H](CN(C)C(=O)Nc2ccc(C(F)(F)F)cc2)Oc2c(NC(=O)c3ccncc3)cccc2C1=O -3.26%
O=C(Cn1c[n+](CC(=O)c2ccc([N+](=O)[O-])cc2)cn1)c1ccc([N+](=O)[O-])cc1 -0.902% and -2.71%
CCCn1nc(C(=O)OCc2nc(N)nc(Nc3ccccc3C)n2)c2ccccc2c1=O -0.106%
CCOc1ccc(CN2CCC(n3nccc3NC(=O)C3CC3)CC2)cc1CO 1.61%
CC(C)CCNC(=O)CC1C(=O)N(Cc2ccccc2)C(C)c2nc3ccccc3n21 (configuration not stated) 0.0911%
COc1cc(OC)c(NS(=O)(=O)c2cn(C)cn2)cc1Cl 0.525%
Cc1cccn2c(CNCC(C)Oc3cccnc3)c(C(=O)N3CCOCC3)nc12 (configuration not stated) -1.19%
CN1C(c2ccc(F)cc2)=CS/C1=C(/C#N)c1nnc2n1-c1ccccc1SC2 1.32%
C=CCNC(=S)NNC(=O)c1ccc(Br)o1 0.832%
COc1ccc(C2C(C#N)=C(N)Oc3cc(N)ccc32)cc1OC (configuration not stated) -0.0442%
O=C1OC(Oc2ccc(Br)cc2)(c2ccccc2)c2ccccc21 (configuration not stated) -1.96%
COc1ccc([C@@H]2[C@@H]3C(=O)N(C(C)(C)C)C(=O)[C@@H]3[C@]3(Cc4ccccc4)C(=O)N(c4cccc(Br)c4)C(=O)N23)cc1 0.113%
O=C(O)CCn1c(SCc2cc(=O)n3ccccc3n2)nc2ccsc2c1=O 0.383%
CC(C)c1ccc(C=NNc2ccc([N+](=O)[O-])cn2)cc1 -4.43%
COc1ccccc1CNS(=O)(=O)c1cc(C(=O)NCc2ccccn2)c(Cl)cc1Cl 2.38%
COc1cc(CN2CCN(Cc3ccc(C)cc3)CC2)c([N+](=O)[O-])cc1OC -0.737%
Cc1nc(NC(=O)CCC(=O)O)sc1C(=O)N(C)C -0.461%
Cc1cc(NC(=O)/C=C/C(=O)N(c2ccccc2C)C(C(=O)NC2CCCC2)c2ccc(F)cc2)no1 (configuration not stated) 0.894%
O=C(c1ccc(=O)oc1)N1CCC(C(O)(c2ccccc2)c2ccccc2)CC1 1.16%
CC(OC(=O)/C=C/c1ccccc1)C(=O)Nc1ccc(C(N)=O)cc1 (configuration not stated) 2.44%
CCN(Cc1ccccc1)C(=O)Cc1ccc(OC)c(S(=O)(=O)N2CCOCC2)c1 -0.86%
COc1cc(/C=C(\C#N)C(=O)Nc2ccc3ccccc3c2)c([N+](=O)[O-])cc1OC -1.48%
Cc1ccc(S(=O)(=O)n2oc(=O)c(C3CCCCC3)c2N)cc1 -3.57%
CC(Oc1cccc(Cl)c1)C(=O)NC1CC(C)(C)NC(C)(C)C1 (configuration not stated) -1.58%
Cc1cc(C)nc(NNC2=CC(=O)CC(C)(C)C2)n1 2.32%
c1ccc(-n2cccc2)c(N2CCCCC2)c1 1.68%
CCCCn1nc(C(=O)Nc2ccc(S(=O)(=O)Nc3ncccn3)cc2)c2ccccc2c1=O 4.67%
COc1ccc(NS(=O)(=O)c2ccc(C)c(C(=O)N(C)Cc3ccc(OC)cc3OC)c2)cc1 28.6%
CCOC(=O)C(C)N(c1ccccc1Cl)S(C)(=O)=O (configuration not stated) 1.82%
Cc1ccccc1OCC(=O)NNC(=O)c1cc(S(=O)(=O)N(C)C)ccc1N1CCCC1 -0.594%

inhibition, active:
Cc1nn(C)cc1N1C(=O)c2cccc3c(N)ccc(c23)C1=O 73%
CCN(CC)CCCC(C)n1c2nc(=O)[nH]c(=O)c-2nc2cc(Cl)ccc21 (configuration not stated) 167%
